According to PubChem BioAssay:
Calls of active or inactive are those of the source.

Experiments:
[1] = target: Albumin (Bos taurus) (UniProt P02769); experiment: compounds binding labelled BSA control protein – biochemical, small-molecule microarray, Alexa647 label, 635/667 nm fluorescence, artefact control for SMM control protein annotation, profiling panel (AID 1118); settings: BSA-A647 binding, fluorescence 635 nm, higher = more signal;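 note: score merges 667 nm emission intensity and signal-to-noise per printed compound spot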
Albumin (Bos taurus), sequence (P02769 whole entry, looked up): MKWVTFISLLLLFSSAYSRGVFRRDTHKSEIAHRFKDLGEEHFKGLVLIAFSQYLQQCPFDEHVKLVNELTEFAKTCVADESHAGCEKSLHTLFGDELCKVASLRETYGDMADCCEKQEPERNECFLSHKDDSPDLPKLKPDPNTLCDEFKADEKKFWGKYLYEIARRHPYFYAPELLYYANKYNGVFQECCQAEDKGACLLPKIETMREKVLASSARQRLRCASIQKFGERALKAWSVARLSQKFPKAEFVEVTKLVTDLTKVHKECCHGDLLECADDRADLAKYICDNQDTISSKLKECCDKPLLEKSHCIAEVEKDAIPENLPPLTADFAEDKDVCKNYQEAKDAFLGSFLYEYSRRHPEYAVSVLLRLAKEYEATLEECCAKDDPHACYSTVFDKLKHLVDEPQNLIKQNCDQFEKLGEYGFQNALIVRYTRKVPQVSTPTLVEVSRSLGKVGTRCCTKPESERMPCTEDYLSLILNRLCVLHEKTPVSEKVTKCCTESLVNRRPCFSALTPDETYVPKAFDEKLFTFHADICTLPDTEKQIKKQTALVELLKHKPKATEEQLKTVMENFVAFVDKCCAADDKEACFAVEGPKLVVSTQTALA

[2] = probe aXIP binding to arrayed compounds – biochemical, NeuroSMM set, 635/667 nm fluorescence, primary screen (AID 1119); settings: small-molecule microarray, higher = more signal, called active from +8 up or from −8 down;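 note: probe is the protein aXip251-270 applied at 1 µg/mL to compound-printed slides; binding of probe to printed compounds measured as 667 nm fluorescence plus signal to noise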
[3] = probe aNOTCH3 binding on compound microarray – biochemical, small-molecule microarray, 635/667 nm fluorescence, primary screen (AID 1120); settings: higher = more signal;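 note: probe is a biotin-tagged antibody raised against NOTCH3 rather than NOTCH3 protein; score merges spot fluorescence near 667 nm with spot signal to noise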
[4] = probe aNOTCH2 binding on compound microarray – biochemical, small-molecule microarray, 635/667 nm fluorescence, primary screen (AID 1121); settings: higher = more signal;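 note: score merges feature fluorescence read at 667 nm with its signal to noise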
[5] = target: Carbonic anhydrase 2 (Homo sapiens) (UniProt P00918); experiment: compounds binding carbonic anhydrase 2 – biochemical, small-molecule microarray, Alexa647-labelled CAII, profiling panel (AID 1122); settings: CAII-A647 binding fluorescence, higher = more signal
[6] = COS7 lysate on small-molecule microarray, probe aHis, 635 nm (AID 1123); settings: COS7 cell lysate, fluorescence, higher = more signal;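 note: z-score combines 667nm fluorescence intensity with signal-to-noise per printed compound spot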
[7] = probe aLAP1 signal on lysate-treated microarray – cell lysate, small-molecule microarray, COS7 lysate, primary screen (AID 1124); settings: probe aLAP1, fluorescence, higher = more signal;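 note: lysate comes from COS7 cells expressing LAP1 and is applied at 0.3 µg/mL; score merges spot fluorescence near 667 nm with signal-to-noise over triplicate slides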
[8] = test system: Sam68 (KHDRBS1); experiment: compounds binding KHDRBS1 protein – biochemical, small-molecule microarray, 635 nm fluorescence, primary screen (AID 1125); settings: higher = more signal;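 note: score merges 667 nm channel intensity with signal to noise over triplicate slides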
[9] = test system: Chordin-like protein 2 (CHRDL2); experiment: compounds binding chordin-like 2 – biochemical, small-molecule microarray, 635 nm fluorescence, primary screen (AID 1126); settings: fluorescence 635 nm, higher = more signal;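 note: printed compound slides probed with Chrdl2 protein at 4 µg/mL for 1 h at 4 C; score merges 667 nm emission intensity with signal to noise over three replicate slides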
[10] = target: Concanavalin-A (Canavalia ensiformis) (UniProt P02866); experiment: compounds binding concanavalin A lectin – biochemical, small-molecule microarray, Alexa647 label, 635 nm, artefact control for SMM control protein annotation, primary screen (AID 1127); settings: ConA-A647 binding fluorescence, higher = more signal;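 note: z combines 667 nm emission intensity with signal-to-noise across three replicate slides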
Concanavalin-A (Canavalia ensiformis), sequence (P02866 whole entry, looked up): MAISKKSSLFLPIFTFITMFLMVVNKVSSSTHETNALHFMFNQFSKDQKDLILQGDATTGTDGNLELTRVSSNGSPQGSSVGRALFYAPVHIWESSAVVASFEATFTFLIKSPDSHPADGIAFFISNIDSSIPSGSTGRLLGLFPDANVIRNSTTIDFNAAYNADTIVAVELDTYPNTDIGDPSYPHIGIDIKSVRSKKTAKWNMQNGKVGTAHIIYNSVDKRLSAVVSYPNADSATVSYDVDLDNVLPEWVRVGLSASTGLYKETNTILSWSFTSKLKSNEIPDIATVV

[11] = compounds binding Alexa647 anti-His antibody – biochemical, small-molecule microarray, 635 nm fluorescence, artefact control for SMM control protein annotation, primary screen (AID 1128); settings: higher = more signal;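 note: score merges feature fluorescence with signal-to-noise for each printed compound spot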
[12] = test system: Human papillomavirus type 1a E7 protein (residues 1-88); experiment: HPV1a E7 small-molecule binders, primary screen, biochemical, small-molecule microarray, residues 1-88, 635 nm (AID 1129); settings: small-molecule microarray binding, fluorescence 635 nm; higher = more signal
[13] = target: Focal adhesion kinase 1 (Homo sapiens) (UniProt Q05397); experiment: PTK2 protein binding on printed compound slides – biochemical, small-molecule microarray, 635/667 nm fluorescence, BSA, DTT, primary screen (AID 1130); settings: 635 nm fluorescence, higher = more signal;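 note: composite of spot emission at 667 nm and signal to noise over triplicate slides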
Focal adhesion kinase 1 (Homo sapiens), sequence (Q05397 whole entry, looked up): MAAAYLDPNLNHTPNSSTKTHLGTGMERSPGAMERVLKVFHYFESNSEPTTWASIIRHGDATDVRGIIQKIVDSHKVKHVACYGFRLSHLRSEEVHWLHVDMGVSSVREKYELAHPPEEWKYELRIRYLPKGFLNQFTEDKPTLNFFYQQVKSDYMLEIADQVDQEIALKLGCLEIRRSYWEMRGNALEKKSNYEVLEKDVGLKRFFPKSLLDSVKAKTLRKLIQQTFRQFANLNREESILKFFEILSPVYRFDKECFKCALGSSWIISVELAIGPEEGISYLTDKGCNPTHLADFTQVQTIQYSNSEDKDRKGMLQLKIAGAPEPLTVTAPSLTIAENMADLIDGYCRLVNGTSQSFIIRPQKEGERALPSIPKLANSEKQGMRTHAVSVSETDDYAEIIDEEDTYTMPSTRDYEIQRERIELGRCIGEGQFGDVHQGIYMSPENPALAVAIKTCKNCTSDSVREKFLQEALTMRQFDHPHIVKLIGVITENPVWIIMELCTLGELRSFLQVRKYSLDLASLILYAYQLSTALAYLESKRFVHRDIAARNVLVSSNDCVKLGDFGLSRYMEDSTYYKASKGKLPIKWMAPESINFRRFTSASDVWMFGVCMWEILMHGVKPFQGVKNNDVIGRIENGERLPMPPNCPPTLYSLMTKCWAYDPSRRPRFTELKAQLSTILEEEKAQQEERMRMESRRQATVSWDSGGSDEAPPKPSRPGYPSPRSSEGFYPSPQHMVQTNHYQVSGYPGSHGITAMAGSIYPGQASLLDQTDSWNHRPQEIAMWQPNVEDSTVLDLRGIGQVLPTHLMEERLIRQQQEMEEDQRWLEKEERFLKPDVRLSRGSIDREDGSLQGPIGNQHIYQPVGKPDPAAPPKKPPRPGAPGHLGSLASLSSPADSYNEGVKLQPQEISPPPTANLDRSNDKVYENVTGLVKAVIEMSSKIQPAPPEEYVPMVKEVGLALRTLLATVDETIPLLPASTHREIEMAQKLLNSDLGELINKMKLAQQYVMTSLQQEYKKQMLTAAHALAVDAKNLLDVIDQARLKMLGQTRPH

[14] = test system: Fibrinogen (Alexa647-labelled); experiment: Alexa647-fibrinogen binding to printed small molecules – biochemical, small-molecule microarray, 635/667 nm fluorescence, artefact control for SMM control-protein annotation, profiling panel (AID 1131); settings: fibrinogen-A647 binding fluorescence, higher = more signal;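 note: z-score merges 667 nm fluorescence with per-spot signal-to-noise over triplicate slides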
[15] = target: Follistatin (Homo sapiens) (UniProt P19883); experiment: FST protein binding to printed compounds – biochemical, small-molecule microarray, 635/667 nm fluorescence, primary screen (AID 1132); settings: 635 nm fluorescence, higher = more signal
Follistatin (Homo sapiens), sequence (P19883 whole entry, looked up): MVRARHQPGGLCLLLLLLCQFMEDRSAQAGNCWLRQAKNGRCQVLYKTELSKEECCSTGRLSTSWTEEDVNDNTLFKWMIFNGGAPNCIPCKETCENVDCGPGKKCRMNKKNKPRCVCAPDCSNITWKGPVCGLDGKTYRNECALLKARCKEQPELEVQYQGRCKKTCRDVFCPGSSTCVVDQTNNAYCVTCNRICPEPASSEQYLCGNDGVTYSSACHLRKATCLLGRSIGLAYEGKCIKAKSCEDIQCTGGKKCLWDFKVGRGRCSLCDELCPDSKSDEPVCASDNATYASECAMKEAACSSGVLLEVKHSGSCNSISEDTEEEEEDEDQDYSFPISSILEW

[16] = target: Fibroblast growth factor 2 (Homo sapiens) (UniProt P09038); experiment: basic fibroblast growth factor binding to printed compounds – biochemical, small-molecule microarray, 635/667 nm fluorescence, primary screen (AID 1133); settings: FGF2, fluorescence 635/667, higher = more signal
Fibroblast growth factor 2 (Homo sapiens), sequence (P09038 whole entry, looked up): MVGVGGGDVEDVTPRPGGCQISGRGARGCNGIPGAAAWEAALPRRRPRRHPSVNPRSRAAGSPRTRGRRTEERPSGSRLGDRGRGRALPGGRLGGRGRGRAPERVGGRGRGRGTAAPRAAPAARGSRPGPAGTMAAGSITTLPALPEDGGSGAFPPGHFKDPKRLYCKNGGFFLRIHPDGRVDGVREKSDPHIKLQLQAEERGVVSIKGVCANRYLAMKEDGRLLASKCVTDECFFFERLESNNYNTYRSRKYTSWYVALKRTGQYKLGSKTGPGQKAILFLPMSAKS

[17] = JC-1 mitochondrial potential readout, lung cancer cells – cell-based, A549, JC-1 fluorescence, basal, 24 h, 100 nL, profiling panel (AID 1138); settings: higher = more signal;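 note: A549 lung adenocarcinoma cells under basal conditions with no added stimulus; test concentration not given here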
[18] = test system: Lefty1; experiment: Lefty1 protein binding to printed compounds – biochemical, small-molecule microarray, 635/667 nm fluorescence, primary screen (AID 1139); settings: fluorescence 635/667, higher = more signal
[19] = test system: wheat germ agglutinin (Triticum aestivum), Alexa647-labelled; experiment: Alexa647-WGA lectin binding to printed small molecules – biochemical, small-molecule microarray, 635/667 nm fluorescence, artefact control for SMM control-protein annotation, profiling panel (AID 1140); settings: WGA-A647 binding, 635 nm fluorescence, higher = more signal;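 note: score merges 667 nm feature emission with signal to noise over triplicate slides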
[20] = target: Luciferin 4-monooxygenase (Photinus pyralis) (UniProt P08659); experiment: inhibition of purified Photinus pyralis luciferase – biochemical, luminescence, purified enzyme, 2006 set, primary screen (AID 1141); settings: purified firefly luciferase, SteadyGlo luminescence, 30 min; higher = more signal, called active from +8 up or from −8 down;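 note: cell-free assay with purified firefly luciferase at 100 ng per well in PBS; test concentration not given here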
Luciferin 4-monooxygenase (Photinus pyralis), sequence (P08659 whole entry, looked up): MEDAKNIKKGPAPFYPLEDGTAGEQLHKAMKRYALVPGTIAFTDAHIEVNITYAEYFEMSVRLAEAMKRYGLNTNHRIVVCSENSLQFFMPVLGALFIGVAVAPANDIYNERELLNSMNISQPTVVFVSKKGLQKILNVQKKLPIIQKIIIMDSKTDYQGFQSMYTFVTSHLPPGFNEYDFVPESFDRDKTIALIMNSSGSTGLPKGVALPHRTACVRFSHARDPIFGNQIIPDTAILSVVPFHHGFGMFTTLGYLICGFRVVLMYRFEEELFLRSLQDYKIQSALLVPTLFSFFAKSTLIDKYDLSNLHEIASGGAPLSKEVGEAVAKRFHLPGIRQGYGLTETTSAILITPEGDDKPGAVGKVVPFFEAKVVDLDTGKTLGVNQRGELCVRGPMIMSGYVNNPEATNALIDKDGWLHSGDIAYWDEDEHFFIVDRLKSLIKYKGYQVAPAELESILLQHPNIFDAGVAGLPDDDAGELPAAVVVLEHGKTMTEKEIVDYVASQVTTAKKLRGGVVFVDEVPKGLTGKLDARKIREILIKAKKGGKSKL

Compound	composite z-score [1]	composite Z-score [2]	composite z-score [3]	composite z-score [4]	composite z-score [5]	composite z-score [6]	composite z-score [7]	composite z-score [8]	composite z-score [9]	composite z-score [10]	composite z-score [11]	composite z-score [12]	composite z-score [13]	composite z-score [14]	composite z-score [15]	composite z-score [16]	z-score [17]	composite z-score [18]	composite z-score [19]	z-score [20]
CO[C@H]1COC(=O)CC=C[C@H](C)[C@@H](OC)COC(=O)[C@H](C)COC(=O)CC=C[C@@H]1C	-1.2	0.559 (inactive)	0.0306	-0.133	-0.425	-0.552	0.975	-0.106	1.43	-0.55	0.487	-0.759	-0.309	-0.899	1.36	1.36	1.13	1.12	-0.844	-0.913 (inactive)
CCOC(=O)NN=C1C[C@@H](O)[C@@H](O)[C@@H]2[C@@H]3C(=O)N([C@@H](C)c4ccccc4)C(=O)[C@@H]3CC[C@@H]12	-0.899	-0.491 (inactive)	0.119	-0.0968	-0.0526	-0.374	0.129	1.23	1.02	-1.09	-0.43	0.0085	0.692	0.897	1.28	0.642	-0.337	1.3	0.193	0.685 (inactive)
CCOC(=O)NN=C1C[C@@H](O)[C@@H](O)[C@@H]2[C@@H]3C(=O)N(Cc4ccccc4)C(=O)[C@@H]3CC[C@H]12	-0.182	-0.374 (inactive)	-0.183	-0.174	0.542	0.307	-0.4	-0.0882	0.194	1.12	0.347	-0.143	0.0254	0.706	0.0086	-0.227	-0.39	0.3	0.0439	0.746 (inactive)
CC=CC1=C(CO)C(=O)[C@@H]2O[C@@H]2C1=O	-0.651	0.833 (inactive)	-0.109	-0.102	0.298	-0.91	-0.724	-0.533	1.45	-0.579	0.366	-0.385	-0.681	-0.328	1.44	1.89	-1.06	1.34	-0.173	-0.78 (inactive)
C[C@@H](c1ccccc1)N1C(=O)[C@H]2[C@H]3[C@H](O)[C@H](O)CC(=NO[C@@H]4O[C@H](CO)[C@@H](O)[C@H](O)[C@H]4O)[C@@H]3CC[C@H]2C1=O	0.423	-0.766 (inactive)	0.0996	-0.109	-0.157	0.335	-0.0315	0.258	0.25	0.411	0.26	0.585	-0.0533	0.19	0.31	0.281	0.269	0.351	-0.0604	0.351 (inactive)
